Source: PubChem BioAssay
This is a sample that favours compounds with a hit; in the whole collection about 11% have one here.
IL1B secr inh: qHTS for Inhibitors of Inflammasome Signaling: IL-1-beta AlphaLISA Primary Screen | 360,000 compounds, 4.7% hits | activity change, % at 57.5 µM | THP-1 LPS/ATP IL-1B secretion, AlphaLISA, 16 h; stronger effect = lower value; in the data active = activity change below about -50%; inconclusive = mostly about -30% to -49%; note: % is set by controls: 0 for no effect and ±100 for the full control effect
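Secreted IL-1B measured by AlphaLISA bead assay after 16 h compound exposure of THP-1 cells; compounds (final up to 57.5 uM) added 1 h before LPS (250 ng/mL) and ATP (1.25 mM) stimulation; lower signal means less secretion.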
SW480 rerep: A quantitative high throughput screen for small molecules that induce DNA re-replication in SW480 colon adenocarcinoma cells; Potency, µM (highest dose often 46.1 µM), inactives show top-dose re-replication activation, most hits filed as activators; 340,000 compounds, 1.8% hits; AID 624297, 2012; SW480 DNA re-replication, Hoechst DNA content imaging, 48 h; note: potency is the fitted concentration of half-maximal effect; % of control where 0% means no effect; nearly all actives have a fitted effect of over 55% in size
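Image-based read-out: total Hoechst fluorescence of nuclei (405 nm excitation, 500-530 nm emission), with hits raising the fraction of high-intensity nuclei. SW480 colon cells incubated 48 hr with compounds at 37 C.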
Gal4-VP16 FLuc: VP16 counterscreen qHTS for inhibitors of ROR gamma transcriptional activity. Drosophila S2 Gal4-VP16 UAS-luciferase, luminescence, 20 h. Potency, µM (titrated, usually from 53.6 µM), without a hit: top-dose activity, negative = inhibition, actives largely listed as inhibitors. 310,000 compounds, 3.5% hits. AID 2546, 2010;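 note: Gal4-VP16 expression switched on by copper sulfate through the metallothionein promoter; potency is the fitted concentration of half-maximal effect; % is set by controls: 0 for no effect and ±100 for the full control effect; nearly all actives have a fitted effect of over 50% in size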
RORg inh: qHTS for inhibitors of ROR gamma transcriptional activity; Drosophila S2 Gal4-RORgamma UAS-luciferase reporter, 20 h; 310,000 compounds, 5.4% hits; Potency, µM (series often up to 53.6 µM), without a hit: at the highest dose activity change, negative = inhibition, usual class: inhibitors; AID 2551, 2010; Nuclear receptor ROR-gamma (Mus musculus), P51450; note: potency is the fitted concentration of half-maximal effect; % is set by controls: 0 for no effect and ±100 for the full control effect; nearly all actives have a fitted effect of over 60% in size
Target sequence (P51450 whole entry, looked up, the tested form may be a part): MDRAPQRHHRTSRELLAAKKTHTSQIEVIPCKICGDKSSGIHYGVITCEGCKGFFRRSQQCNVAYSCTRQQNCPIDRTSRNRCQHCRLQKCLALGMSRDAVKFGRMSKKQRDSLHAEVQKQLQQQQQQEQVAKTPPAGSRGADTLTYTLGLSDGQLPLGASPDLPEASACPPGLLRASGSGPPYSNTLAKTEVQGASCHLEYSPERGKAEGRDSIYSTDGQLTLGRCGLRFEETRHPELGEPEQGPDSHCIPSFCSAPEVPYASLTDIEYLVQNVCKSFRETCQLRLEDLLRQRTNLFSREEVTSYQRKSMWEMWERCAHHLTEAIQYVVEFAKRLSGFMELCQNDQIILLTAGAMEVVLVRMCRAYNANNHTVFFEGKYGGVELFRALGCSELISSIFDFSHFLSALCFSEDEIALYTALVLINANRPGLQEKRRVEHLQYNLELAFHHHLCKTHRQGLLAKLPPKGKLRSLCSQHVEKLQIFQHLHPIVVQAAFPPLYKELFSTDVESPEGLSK
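A Gal4/UAS one-hybrid system in insect cells: metallothionein-promoter Gal4–ROR gamma fusion plus Photinus luciferase reporter. Copper sulfate 700 uM final, 20 hr ambient incubation, luminescent detection after 10 min with reagent.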
MCF10A rereplic: A quantitative high throughput screen for small molecules that induce DNA re-replication in MCF 10a normal breast cells; AID 624296, 2012; 350,000 compounds, 2.9% hits; MCF 10A DNA re-replication, Hoechst nuclear intensity, 48 h; Potency, µM (highest dose often 46.1 µM), for the others: top-dose activity, positive = re-replication, actives largely listed as activators; note: potency is the fitted concentration of half-maximal effect; % of control where 0% means no effect; nearly all actives have a fitted effect of over 50% in size
Starred values were filed as active, the others as inactive; ? = inconclusive; nt = no result given; [ ] = dose if it differs, or a comment. Unless noted, calls come from the whole dose curve; as a rule, active = well fitted curve in the direction sought with a large enough effect; inconclusive = small, poorly fitted or top-dose-only effect, or another doubt; inactive = no such curve, though single readings can be large; an effect the other way counts as inactive or inconclusive.

SMILES	IL1B secr inh	SW480 rerep	Gal4-VP16 FLuc	RORg inh	MCF10A rereplic
COc1cc(/C=C(/C#N)c2nc3ccccc3[nH]2)ccc1OC(=O)c1ccco1	-62*	-5%	-8%	-9%	-2%
O=C1/C(=C/c2cccc(Br)c2)SC(=S)N1CCC(=O)N(CCO)c1ccccc1	?	?	-12%	-6%	?
Cc1cc[n+](CC(=O)c2ccc(NC(=O)c3ccccc3)cc2)cc1	-10	-31%	0%	8%	1.3µM*
CCOc1ccc(N(C)S(=O)(=O)c2ccc(-c3cc(C)no3)s2)cc1	45	9.2µM*	-7%	?	4.6µM*
CC(=O)c1ccc(NC(=O)c2c(C)nn(-c3ccccc3)c2Cl)cc1	13	-7%	?	11µM*	-1%
COc1cc(/C=N/NC(=O)c2cnn3c(C)cc(-c4ccccc4)nc23)ccc1O	-57*	-2%	-11%	-2%	6%
C=CCN(C(=O)Cc1cccs1)c1nc(-c2ccc(S(C)(=O)=O)cc2)cs1	-1	-292%	-22%	?	?
Cc1cccc(Nc2nc(-c3c(C)nc4ccccn34)cs2)c1	-96*	?	?	13µM*	-3%
O=C(COC(=O)c1ncc(Cl)c(Cl)c1Cl)Nc1cccnc1Cl	-56*	-6%	nt	nt	1%
Cc1csc2ncnc(NC3CCN(Cc4ccccc4)CC3)c12	?	-5%	2.8µM*	2.5µM*	11%
Nc1ncnc2c1ncn2[C@@H]1O[C@H](C(=O)NS(=O)(=O)c2ccccc2[N+](=O)[O-])[C@@H](O)[C@H]1O	23	nt	nt	nt	nt
CCOC(=O)c1ccc(NC(=O)C2CCN(S(=O)(=O)c3ccccc3)CC2)cc1	6	-5%	nt	nt	-2%
Cc1ccc(-c2cc(C(F)(F)F)nc(SCC(=O)c3cccc([N+](=O)[O-])c3)n2)cc1	-53*	?	-4%	-2%	?
O=C(O)C1CC=CC2CCN(C3CC3)C(=O)C21 (stereo unspecified)	nt	nt	-12%	21%	nt
O=C(NCc1ccccn1)Nc1cccc(F)c1	-25	-17%	?	24%	-19%
CCC(Sc1nc(C)cc(C)n1)C(=O)NC1=NN=C(c2ccc(C)cc2)CS1 (stereo unspecified)	-14	?	-9%	-24%	?
CCn1c(C)nc2cc(C(=O)OC(C(F)(F)C(F)F)C(F)(F)C(F)F)ccc21	2	-2%	7.1µM*	7.1µM*	7%
Cc1ccc2nc(C)c(CN3CCN(c4ccc([N+](=O)[O-])cc4Cl)CC3)n2c1	nt	nt	7.1µM*	14µM*	nt
O=C1COCCN1	nt	nt	-2%	-13%	nt
C=CC[C@@H]1C=C[C@@H](O/N=C(/C)CCC(=O)OC[C@@H]2O[C@H](c3ccccc3)C=C[C@@H]2Oc2ccc(OC)cc2)[C@@H](CO)O1	nt	nt	16%[10 µM]	14%[10 µM]	nt
COc1cc(-c2ccc3sc(-c4ccsc4)c(C#CCO)c3c2)cc(OC)c1OC	0	0%	nt	nt	12µM*
CC(=O)c1c(N2CCCCC2)nc(=S)n(Cc2ccccc2)c1C	-18	10%	-25%	11µM*	-182%[0.0737 µM]
CC(=O)Nc1cc2c(cc1[N+](=O)[O-])-c1ccccc1C2=NO	17	0%	nt	nt	-1%
N/C(=N\OC(=O)c1cccc(Br)c1)c1ccccn1	21	-2%	18µM*	10µM*	-24%
COc1ccccc1/C=N/NC(=O)CSc1cc(C)nc2ccccc12	-66*	?	-14%	11µM*	13µM*
CCCC[C@@H]1C[C@H]1C(NC(=O)Cc1ccccc1)c1ccc(Cl)cc1 (stereo partly specified)	nt	nt	0%	-22%	nt
O=C1NC[C@@H](CCCCN2C[C@H](Cc3ccccc3)N(CC3CCCCC3)C(=O)C2=O)N(CCc2ccccc2)C1=O	-9	nt	nt	nt	nt
Cc1ccccc1C(=O)NC(=S)NCc1ccccc1	-4	11%	7.1µM*	6.3µM*	22%
